# KLK7 zymogen act = proKLK7 (human) activation, primary screen | P49862 | purified proKLK7, EDANS-DABCYL substrate fluorescence; 100% is mature enzyme control, 0% vehicle | activation, % at 7 µM | hit rate 0.9% among 370,000 | AID 652039;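 active means activation above the mean of all tested compounds plus 3 SD, computed per campaign excluding outliers beyond control limits, cut at about 13% in these data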
# FGF22 binding = shifts melting point of recombinant human FGF22; Q9HCT0; recombinant FGF22 thermal shift, SYPRO orange fluorescence; percent of sucrose octasulfate shift, DMSO zero; activity (Tm shift, normalised), % at 9.99 µM; hit rate 1.5% among 340,000;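 active means mean Tm shift, scaled 0 neutral to 100 positive control, at about 1.3% or above, every replicate too, limit read from the data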
# ADAM17 inh = inhibitors of human ADAM17 | P78536 | recombinant ADAM17, EDANS/DABCYL FRET peptide cleavage | inhibition, % at 6.95 µM | hit rate 0.83% among 370,000 | AID 720648;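 active means inhibition above the mean of compounds lying between control limits plus 3 SD, set per campaign, cut at about 8.5% in these data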;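 further: 0% = DMSO-only wells as the low control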
# Ecoli rRNA inh = inhibits bacterial ribosomal RNA function over humanized ribosomes | E. coli WT GFP vs humanized-ribosome RFP mutants, fluorescence, 24 h; stronger effect = lower value; DMSO median 0, no signal -100 | GFP signal change (wild-type ribosome), % (no concentration beside the values) | hit rate 1.6% among 350,000;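 active means significant combined selectivity score with lowered wild-type GFP, culture density cut under 30%, mutant RFP and density less affected; inactive means any of these conditions unmet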
# ADAM10 inh = inhibits human ADAM10. O14672. inhibition, % at 7 µM. hit rate 0.62% among 370,000. recombinant ADAM10, EDANS/DABCYL FRET peptide cleavage, 3 h;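 active means inhibition above a per-campaign cutoff equal to the mean of compounds falling between control-based bounds plus 3 SD, cut at about 20% in these data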;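 further: 0% = DMSO wells while the 100% control is not disclosed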
# Target sequence (O14672 214-748 limits assumed): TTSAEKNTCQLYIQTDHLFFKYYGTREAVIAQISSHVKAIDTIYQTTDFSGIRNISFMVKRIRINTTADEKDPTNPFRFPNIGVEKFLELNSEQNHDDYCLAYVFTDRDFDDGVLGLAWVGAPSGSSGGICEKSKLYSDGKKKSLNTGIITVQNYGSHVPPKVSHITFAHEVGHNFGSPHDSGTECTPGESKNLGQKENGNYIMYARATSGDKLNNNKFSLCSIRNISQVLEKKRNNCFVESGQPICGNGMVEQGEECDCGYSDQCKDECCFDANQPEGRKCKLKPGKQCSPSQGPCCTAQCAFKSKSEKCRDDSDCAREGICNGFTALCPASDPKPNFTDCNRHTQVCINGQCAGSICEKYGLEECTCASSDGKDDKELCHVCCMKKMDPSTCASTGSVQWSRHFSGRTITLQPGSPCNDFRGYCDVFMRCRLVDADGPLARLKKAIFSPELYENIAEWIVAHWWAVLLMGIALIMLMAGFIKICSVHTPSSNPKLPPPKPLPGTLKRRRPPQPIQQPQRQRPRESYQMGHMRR
# Active calls of the source: *; i = inactive; x = not tested or not shown. Compounds with a hit are over-represented: about 3.8% of the library has one in this group of screens.
SMILES,KLK7 zymogen act,FGF22 binding,ADAM17 inh,Ecoli rRNA inh,ADAM10 inh
O=C(c1ccc2c(=O)n(C3CCCC3)c(=S)[nH]c2c1)N1CCCCCC1,0,0,0,-28*,-1
CCOC(=O)NNC(=O)CCn1c2c(c3ccccc31)CCCC2,1,0,-7,-17*,-13
COc1cccc(NC(=O)N(C)C[C@H]2OCc3ccccc3-c3ccccc3C(=O)N([C@@H](C)CO)C[C@@H]2C)c1,x,x,x,-4,x
O=C(c1cc[n+]([O-])cc1)N1CCc2c([nH]c3ccccc23)C1c1ccccc1Cl (stereo unspecified),1,0,-1,-30*,-2
COc1ccc(C(=O)NC(=S)NC(C)c2ccccc2)cc1 (stereo unspecified),1,0,0,-32*,10
Cc1ccc(-c2nc3cc(C)c(Br)c(C)n3c2CC2CCCCC2)cc1,0,0,-3,19,-2
Nc1ccc(C(=O)OCc2nc3cc4ccccc4cc3[nH]2)cc1,0,0,-1,-23,2
Cc1cc(C(=O)Nc2nc(-c3ccccn3)cs2)ccc1[N+](=O)[O-],0,1,-1,-29*,-1
O=C(C[C@@H]1C=C[C@H](NS(=O)(=O)c2ccc(F)cc2)[C@@H](CO)O1)N1CCC(Cc2ccccc2)CC1,x,0,x,-2,x
CC(C)NC(=O)N[C@H]1CC[C@H](CCNC(=O)C2CCCC2)O[C@H]1CO,x,0,x,2,x
Cc1cc(C)c2sc(N(CCN(C)C)C(=O)c3c(F)cccc3F)nc2c1,0,0,-2,-37*,3
O=C(C[C@@H]1C[C@@H]2c3cc(NC(=O)CC4CC4)ccc3O[C@@H]2[C@@H](CO)O1)NCc1cccnc1,x,0,x,3,x
COc1ccc([C@H]2CC(=O)C=C(c3ccc4c(c3)OCCO4)C2)cc1,-2,0,-6,-21*,-24
Cc1ccc(C(C)(c2ccc(N)cc2)c2ccc(N)cc2)cc1,0,0,-3,-39*,14
COc1nc(Nc2nc3ccccc3c(=O)[nH]2)nc2ccc(C)cc12,0,0,0,16,10
Cc1cc(NC(=O)c2ccc3[nH]c(C)c(C)c3c2)ccn1,0,0,-1,-18,5
CCCC#Cc1ccc([C@@H]2[C@@H](CO)N3CCCCN(Cc4cccnc4)C[C@H]23)cc1,x,-1,x,1,x
COC(=O)/C(=C\c1ccc(O)cc1)c1nc2ccccc2[nH]1,-8,44*,-133,13,-368
O=C(N/N=C/c1c[nH]c2ccccc12)c1ccc(Br)cc1,0,0,0,0,0
O=C(c1ccco1)N(CCO)Cc1cc2cc3c(cc2[nH]c1=O)OCO3,0,43*,-183,15,i
O=C(N/N=C/c1ccccn1)c1ccc(NC(=O)c2ccccc2Cl)cc1,0,0,1,-21*,3
COc1ccc(C2CC(c3ccc(Cl)cc3)=NN2c2ccc(S(N)(=O)=O)cc2)cc1 (stereo unspecified),-228,x,i,-4,i
Cc1ccc(S(=O)(=O)Nc2ccc3c(c2)CC(=O)N([C@@H](C)CO)C[C@H](C)[C@H](CN(C)C(=O)NC2CCCCC2)O3)cc1,x,0,x,1,x
COc1ccc(NC(=O)Nc2ccc3c(c2)C(=O)N([C@H](C)CO)C[C@H](C)[C@@H](CN(C)C(=O)NC(C)C)OCCCC[C@H](C)O3)cc1,x,0,x,0,x
COC(=O)C1=CN(c2ccc(OC)cc2)C(N)=C(C#N)C1c1ccccc1F (stereo unspecified),-2,0,-4,-21,-5
SMILES,KLK7 zymogen act,FGF22 binding,ADAM17 inh,Ecoli rRNA inh,ADAM10 inh
O=C(Cc1cccc2ccccc12)NN1C(=O)CSC1=S,1,44*,-3,2,-1
O=C(C[C@H]1CC[C@@H]2[C@H](COC[C@H](O)CN2C(=O)Nc2ccccc2)O1)NC1Cc2ccccc2C1,x,0,x,3,x
CC(C)NC(=O)C(=O)Nc1ccc2c(c1)N(S(=O)(=O)c1cccs1)CCC2,0,0,-1,-18*,4
COc1ccc(Cc2c(-c3cccc(Br)c3)nc3ccc(Cl)cn23)c(C)c1,-1,0,-7,-5,-27
COc1ccc(S(=O)(=O)Nc2ccc3c(c2)C(=O)N([C@H](C)CO)C[C@H](C)[C@@H](CN(C)S(=O)(=O)c2c(C)noc2C)OCCCC[C@H](C)O3)cc1,x,1,x,-5,x
COC(=O)[C@@]1(Cc2ccccc2)[C@H]2C(=O)N(C)C(=O)[C@H]2[C@H]2CN=C(SCc3ccc(C#N)cc3)N21,0,0,-1,-21*,-17
COc1ccc(C(C#N)=C2C=C(Cl)C(=NO)C=C2Cl)cc1,0,0,5,-19*,-2
Cc1ccc(NC(=S)/C(=C(\[O-])c2ccc(F)cc2)[n+]2ccccc2)cc1,-1,0,-6,-25*,-14
S=C(NCCc1ccccc1)N/N=C/c1ccc(Cl)cc1,0,0,4,-28*,0
Cc1c(NS(=O)(=O)c2ccc(Cl)c(C(=O)OCC(=O)NCc3ccco3)c2)c(=O)n(-c2ccccc2)n1C,-1,44*,2,x,4
C[C@@H]1CN([C@@H](C)CO)S(=O)(=O)c2ccc(-c3cccc(C(=O)N(C)C)c3)cc2O[C@H]1CN(C)C(=O)Cc1ccccn1,x,0,x,2,x
COCC#Cc1cnc2c(c1)C(=O)N([C@@H](C)CO)C[C@@H](C)[C@H](CN(C)C(=O)C1CCC1)O2,x,0,x,1,x
Cc1ccc2cc3cc(C(=O)NCCCN4CCCC4)oc3nc2c1,11,0,-368,-4,i
O=C(Nc1nc(-c2cccs2)cs1)c1ccc(S(=O)(=O)N2CCCC2)cc1,2,x,8,x,9
O=[N+]([O-])c1ccc(C=NNC(=S)Nc2ccc(F)cc2)cc1,3,44*,4,-2,13
Cc1ccccc1OS(=O)(=O)c1cn(C)c(=O)n(C)c1=O,0,43*,0,10,-11
OC[C@@H]1CN(Cc2ccccc2)C[C@H](n2cnc3c(NCc4ccc(F)cc4)ncnc32)O1,4,0,-7,x,-30
CC(NCc1ccc(S(N)(=O)=O)cc1)C(=O)Nc1cc([N+](=O)[O-])ccc1Cl (stereo unspecified),0,0,-7,-21*,-15
C[C@H](CO)N1C[C@H](C)[C@@H](CN(C)C(=O)C2CCC2)Oc2cc(C#Cc3ccncc3)ccc2S1(=O)=O,x,0,x,-8,x
O=C(N/N=C/c1ccccc1C(F)(F)F)c1ccc2nc[nH]c2c1,-1,0,-1,-25*,-3
COc1ccc(NC(=O)Nc2ccc3c(c2)CC(=O)N([C@H](C)CO)C[C@H](C)[C@@H](CN(C)S(=O)(=O)c2ccc(C)cc2)O3)cc1,x,0,x,-5,x
CCCC(=O)N1CC2(C1)CN(C(=O)C1CCCCC1)[C@@H](CO)c1[nH]c3cc(OC)ccc3c12,x,0,x,0,x

# Bioassay records (PubChem BioAssay)
